Measurements from PubChem BioAssay.
Active and inactive are the calls of the source.

experiment: PSAC antagonists in infected red cells, primary screen, cell-based, P. falciparum Indochina, OD700, 1 h (AID 1154); conditions: P. falciparum Indochina infected RBC osmotic lysis, higher = more signal, called active from +8 up or from −8 down

z-score, active:
COc1cc(CO)cc(I)c1O[C@H]1C=C(C(=O)NCCO)C[C@@H](NC2CCCCCC2)[C@@H]1O 10.1, O=C1C2C=CC(C(O)c3cccs3)N(Nc3ccc([N+](=O)[O-])cc3)C2C(=O)N1c1ccccc1 (stereo unspecified) 8.61, C=C(CCCC)/C(=C/C[C@H](OC(=O)c1ccncc1)c1ccccc1OCCO)c1cc(C(=O)OC)ccc1OC 23.6, COc1ccc([Si](C)(C)[C@H]2[C@H](CCO)O[C@@]3(C(=O)N(Cc4ccc(NC(=O)[C@H](C)O)cc4)c4ccccc43)[C@@H]2C)cc1 29.9

z-score, inactive:
COC(=O)C(CC#Cc1ccc2c(c1)[C@]1(C(=O)N2)[C@H](c2ccc(OCCO)cc2)N2[C@H](c3ccccc3)[C@H](c3ccccc3)OC(=O)[C@H]2[C@@H]1C(=O)N1CCCCCCC1)C(=O)OC 7.3, C[C@]1(C(=O)O)c2ccccc2C(=O)N(Cc2cc(F)cc(C(F)(F)F)c2)[C@H]1c1ccc(CO)cc1 2.63, O=C(NC1CC1)[C@@H]1c2ccccc2C(=O)N(CC23CC4CC(CC(C4)C2)C3)[C@H]1c1ccc(CO)cc1 1.56, COC(=O)[C@@]1(Cc2ccc(OC)cc2)[C@H]2c3cc(C(=O)N4CCCC4)n(CCn4cc([N+](=O)[O-])nc4C)c3C[C@H]2CN1C(=O)c1ccccc1 2.38, CC1CC/C=C\[C@H]2OC34C=CCN(c5ccc6ccccc6c5)C(=O)[C@H]3N(C(C)CO)C(=O)[C@@H]4C2C(=O)O1 (stereo partly specified) 0.856, O=C1C[C@]2(c3ccc([N+](=O)[O-])cc3)C(=O)N(C3CC3)c3cc(CO)ccc3[C@H]2N1C1CCCCC1 -0.58, CCN(CC)c1ccc(N2CC=CC34O[C@@H]5C=CCCOC(=O)C5[C@H]3C(=O)N(C(C)CO)[C@@H]4C2=O)cc1 (stereo partly specified) 3.66, COC(=O)[C@@]1(Cc2ccccc2)[C@H]2c3cc(C(=O)N(C)C)n(CCO)c3C[C@H]2CN1C(=O)c1ccccc1 -0.469, CCOC(=O)C[C@H]1[C@H](OC(=O)c2ccccc2-c2ccccc2)[C@@H](NC(=O)C2CCCCC2)c2cc(OCCCO)ccc2N1C(=O)c1ccc2ccccc2n1 3.85, COC(=O)[C@@]1(Cc2ccc(F)cc2)[C@H]2c3cc(C(=O)N4CCCC4)n(Cc4ccccn4)c3C[C@H]2CN1C(=O)c1ccccc1 2.2, O=C(NCc1ccccc1)[C@@H]1c2ccccc2C(=O)N(Cc2cc(C(F)(F)F)cc(C(F)(F)F)c2)[C@H]1c1ccc(CO)cc1 2.87

experiment: PSAC antagonists in infected red cells, primary screen, cell-based, P. falciparum Indochina, OD700, 2 h (AID 1155);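 note: lysis reports solute entry through the parasite surface anion channel PSAC; channel blockers reduce lysis of infected cells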; conditions: P. falciparum Indochina infected erythrocytes, osmotic lysis OD700; higher = more signal, called active from +8 up or from −8 down

z-score, inactive:
CC(C)C(=C=CC[C@H](O)c1ccccc1OCCO)C[C@H](O)COCc1ccccc1 2.13, CC(C)NC(=O)[C@@]1(c2ccc([N+](=O)[O-])cc2)CC(=O)N(CC23CC4CC(CC(C4)C2)C3)[C@@H]1c1ccc(CO)cc1 0.814, CC(C)(C)N1CC=CC23O[C@@H]4C=CCOC(=O)[C@@H]4[C@H]2C(=O)N(CCO)[C@@H]3C1=O (stereo partly specified) 0.184, CN(C)CCCCNC(=O)[C@H]1C[C@H]2C(=O)NCC(=O)N2[C@H]1c1ccc(O)cc1 0.552, CC(C)C(O)C1C=CC2C(=O)NC(=O)C2N1Nc1ccccn1 (stereo unspecified) 0.695, O=C1C2C=CC(C(O)c3ccc([N+](=O)[O-])cc3)N(Nc3ccccc3F)C2C(=O)N1c1ccccc1 (stereo unspecified) 0.885, CN(C)CCCC[C@@H]1NC(=O)[C@@H]2C[C@H](C(=O)NCCCCCN)[C@H](c3cccc(OCCO)c3)N2C1=O -0.469, CC1CC/C=C\[C@H]2OC34C=CCN(Cc5ccccc5)C(=O)[C@H]3N(CCCCCCO)C(=O)[C@@H]4C2C(=O)O1 (stereo partly specified) 0.179, C=CCC(OC(C)=O)[C@@H]1[C@@H](N(Cc2cccc3ccccc23)C(=O)c2ccc(-c3ccccc3)cc2)c2cc(OCCCO)ccc2N1C(=O)Cc1ccc2ccccc2c1 (stereo partly specified) 0.35, CC(C)NC(=O)[C@@]1(C)c2ccccc2C(=O)N(Cc2ccccc2)[C@H]1c1ccc(CO)cc1 -0.883, COC(=O)[C@@]1(Cc2ccccc2)[C@H]2c3cc(C(=O)N4CCCC4)n(Cc4ccc(OC)c(OC)c4)c3C[C@H]2CN1C(=O)c1ccccc1 0.41, O=C1C[C@@](C(=O)NCc2ccccc2)(c2ccc([N+](=O)[O-])cc2)[C@@H](c2ccc(CO)cc2)N1C1CCCCC1 -0.881, CCOC(=O)C[C@H]1[C@H](OC(=O)c2ccccc2-c2ccccc2)[C@@H](NC(=O)c2ccc3ccccc3c2)c2cc(OCCCO)ccc2N1C(=O)Cc1ccc(OC)cc1 0.403, CCOC(=O)C[C@H]1[C@H](OC(=O)Cc2ccc3c(c2)OCO3)[C@@H](NC(=O)Cc2ccc(OC)cc2)c2cc(OCCCO)ccc2N1C(=O)Cc1ccc(OC)cc1 0.647, Cc1ccc(C(C)CC(O)C2C=CC3C(=O)N(C)C(=O)C3N2Nc2ccccc2)o1 (stereo unspecified) 0.962, Cc1ccc(S[C@]2(C(=O)NCC(F)(F)F)CC(=O)N(Cc3ccccc3C(F)(F)F)[C@@H]2c2ccc(CO)cc2)cc1 -0.107, COC(=O)C(CC#Cc1ccc2c(c1)[C@]1(C(=O)N2)[C@H](c2ccc(OCCO)cc2)N2[C@H](c3ccccc3)[C@H](c3ccccc3)OC(=O)[C@H]2[C@@H]1C(=O)N1CCCCCCC1)C(=O)OC 1.59, C[C@]1(C(=O)O)c2ccccc2C(=O)N(Cc2cc(F)cc(C(F)(F)F)c2)[C@H]1c1ccc(CO)cc1 -0.0481, O=C(NC1CC1)[C@@H]1c2ccccc2C(=O)N(CC23CC4CC(CC(C4)C2)C3)[C@H]1c1ccc(CO)cc1 0.464, COC(=O)[C@@]1(Cc2ccc(OC)cc2)[C@H]2c3cc(C(=O)N4CCCC4)n(CCn4cc([N+](=O)[O-])nc4C)c3C[C@H]2CN1C(=O)c1ccccc1 0.0212, CC1CC/C=C\[C@H]2OC34C=CCN(c5ccc6ccccc6c5)C(=O)[C@H]3N(C(C)CO)C(=O)[C@@H]4C2C(=O)O1 (stereo partly specified) 0.222, O=C1C[C@]2(c3ccc([N+](=O)[O-])cc3)C(=O)N(C3CC3)c3cc(CO)ccc3[C@H]2N1C1CCCCC1 0.0608, CCN(CC)c1ccc(N2CC=CC34O[C@@H]5C=CCCOC(=O)C5[C@H]3C(=O)N(C(C)CO)[C@@H]4C2=O)cc1 (stereo partly specified) 0.493, COC(=O)[C@@]1(Cc2ccccc2)[C@H]2c3cc(C(=O)N(C)C)n(CCO)c3C[C@H]2CN1C(=O)c1ccccc1 0.19, COc1cc(CO)cc(I)c1O[C@H]1C=C(C(=O)NCCO)C[C@@H](NC2CCCCCC2)[C@@H]1O 1.55, O=C1C2C=CC(C(O)c3cccs3)N(Nc3ccc([N+](=O)[O-])cc3)C2C(=O)N1c1ccccc1 (stereo unspecified) 1.43, CCOC(=O)C[C@H]1[C@H](OC(=O)c2ccccc2-c2ccccc2)[C@@H](NC(=O)C2CCCCC2)c2cc(OCCCO)ccc2N1C(=O)c1ccc2ccccc2n1 0.192, COC(=O)[C@@]1(Cc2ccc(F)cc2)[C@H]2c3cc(C(=O)N4CCCC4)n(Cc4ccccn4)c3C[C@H]2CN1C(=O)c1ccccc1 0.404, C=C(CCCC)/C(=C/C[C@H](OC(=O)c1ccncc1)c1ccccc1OCCO)c1cc(C(=O)OC)ccc1OC 6.35, O=C(NCc1ccccc1)[C@@H]1c2ccccc2C(=O)N(Cc2cc(C(F)(F)F)cc(C(F)(F)F)c2)[C@H]1c1ccc(CO)cc1 0.55

z-score, active:
CC(C)=C1C(=O)C(c2ccccc2)=C2CN3C(=O)N(CCc4ccccc4)C(=O)[C@]3(C)[C@H]21 24.2, [N-]=[N+]=Nc1ccccc1[C@H]1OC(c2ccc(OCCCO)cc2)=N[C@@]1(Cc1ccccc1)C(=O)NCC(O)CO (stereo partly specified) 30.4, COCCCNC(=O)[C@@]1(CCS(=O)(=O)c2ccccc2)COC(c2ccc(OCCCO)cc2)=N1 24.6, [N-]=[N+]=Nc1ccccc1[C@@H]1OC(c2ccc(OCCCO)cc2)=N[C@]1(CCS(=O)(=O)c1ccccc1)C(=O)NCC(O)CO (stereo partly specified) 27.2, COC(=O)[C@]1(Cc2ccccc2)N=C(c2ccc(OCCCO)cc2)O[C@@H]1c1ccccc1CN=[N+]=[N-] 24.7, COc1ccc([Si](C)(C)[C@H]2[C@H](CCO)O[C@@]3(C(=O)N(Cc4ccc(NC(=O)[C@H](C)O)cc4)c4ccccc43)[C@@H]2C)cc1 25.8
